Measured values published in the supplement of paper PMC11172423.

Tested on: Madurella mycetomatis MM55
Experiment: growth relative to untreated control; higher = less inhibition, active = 20 or less
Conditions: 25 µM
Method: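 Hyphal fragments of M. mycetomatis MM55 or F. senegalensis CBS197.79 in RPMI 1640/MOPS were exposed to each MMV COVID Box or Global Health Priority Box compound at 100 or 25 µM for 7 days at 37 °C. Viability was read with MTS (490 nm, M. mycetomatis) or resazurin (600 nm, F. senegalensis), background-corrected with a medium-only control and expressed as % growth relative to the untreated growth control. Inhibition of more than 80% was taken as growth inhibition.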

| Structure (SMILES) | growth |
| --- | --- |
| Clc1ccc(C(OCCN2CCCCC2)c2ccccc2)cc1 (stereo not given) | 120% (inactive) |
| CCc1nn(C)c(C(=O)NCc2ccc(Oc3ccc(C)cc3)cc2)c1Cl | 66.4% (inactive) |
| C[C@@H]1O[C@@H](O[C@@H]2C=C3CC[C@@H]4[C@H](CC[C@]5(C)[C@@H](c6ccc(=O)oc6)CC[C@]45O)[C@@]3(C)CC2)[C@H](O)[C@H](O)[C@H]1O | 93.2% (inactive) |
| CC(COc1ccc(Oc2ccccc2)cc1)Oc1ccccn1 (stereo not given) | 50.7% (inactive) |
| C=C(C)[C@H]1Cc2c(ccc3c2O[C@@H]2COc4cc(OC)c(OC)cc4[C@@H]2C3=O)O1 | 7.57% (active) |
| CCOc1ccc(C(C)(C)COCc2cccc(Oc3ccccc3)c2)cc1 | 97% (inactive) |
| O=C(NC(=O)c1c(F)cccc1F)Nc1ccc(Cl)cc1 | 99.6% (inactive) |
| Cc1c(COC(=O)[C@@H]2[C@H](C=C(Cl)C(F)(F)F)C2(C)C)cccc1-c1ccccc1 | 123% (inactive) |
| CCOC(=O)CC(SP(=S)(OC)OC)C(=O)OCC (stereo not given) | 128% (inactive) |
| O=C(NC(=O)c1c(F)cccc1F)Nc1ccc(Cl)c(Oc2ncc(C(F)(F)F)cc2Cl)c1 | 46.7% (inactive) |
| CN1C2CCC1CC(C#N)C2 (stereo not given) | 85.6% (inactive) |
| CN(C)[C@@H]1C(=O)C(C(N)=O)=C(O)[C@@]2(O)C(O)=C3C(=O)c4c(O)cccc4[C@@](C)(O)[C@H]3C[C@@H]12 | 102% (inactive) |
| CNC(=O)O/N=C(/C)SC | 112% (inactive) |
| CN1CCN(C(=O)O[C@H]2c3nccnc3C(=O)N2c2ccc(Cl)cn2)CC1 | 72.7% (inactive) |
| CCN(CC)c1nc(C)cc(OP(=S)(OC)OC)n1 | 110% (inactive) |
| Cc1cc(C2=NOC(c3cc(Cl)cc(Cl)c3)(C(F)(F)F)C2)ccc1C(=O)NCC(=O)NCC(F)(F)F (stereo not given) | 43.8% (inactive) |
| CC1(C)C(C=C(Cl)Cl)C1C(=O)OC(C#N)c1ccc(F)c(Oc2ccccc2)c1 (stereo not given) | 115% (inactive) |
| CCOP(=S)(OCC)Oc1cc(C)nc(C(C)C)n1 | 108% (inactive) |
| COC(=O)N(C(=O)N1CO[C@@]2(C(=O)OC)Cc3cc(Cl)ccc3C2=N1)c1ccc(OC(F)(F)F)cc1 | 46.3% (inactive) |
| COc1ccc(CCN2CCC(Nc3nc4ccccc4n3Cc3ccc(F)cc3)CC2)cc1 | 3.51% (active) |

Same assay, conditions: 100 µM

| Structure (SMILES) | growth |
| --- | --- |
| Clc1ccc(C(OCCN2CCCCC2)c2ccccc2)cc1 (stereo not given) | 4.6% (active) |
| CCc1nn(C)c(C(=O)NCc2ccc(Oc3ccc(C)cc3)cc2)c1Cl | 120% (inactive) |
| C[C@@H]1O[C@@H](O[C@@H]2C=C3CC[C@@H]4[C@H](CC[C@]5(C)[C@@H](c6ccc(=O)oc6)CC[C@]45O)[C@@]3(C)CC2)[C@H](O)[C@H](O)[C@H]1O | 82.8% (inactive) |
| CC(COc1ccc(Oc2ccccc2)cc1)Oc1ccccn1 (stereo not given) | 46.3% (inactive) |
| C=C(C)[C@H]1Cc2c(ccc3c2O[C@@H]2COc4cc(OC)c(OC)cc4[C@@H]2C3=O)O1 | 9.11% (active) |
| CCOc1ccc(C(C)(C)COCc2cccc(Oc3ccccc3)c2)cc1 | 116% (inactive) |
| O=C(NC(=O)c1c(F)cccc1F)Nc1ccc(Cl)cc1 | 81% (inactive) |
| Cc1c(COC(=O)[C@@H]2[C@H](C=C(Cl)C(F)(F)F)C2(C)C)cccc1-c1ccccc1 | 156% (inactive) |
| CCOC(=O)CC(SP(=S)(OC)OC)C(=O)OCC (stereo not given) | 131% (inactive) |
| O=C(NC(=O)c1c(F)cccc1F)Nc1ccc(Cl)c(Oc2ncc(C(F)(F)F)cc2Cl)c1 | 149% (inactive) |
| CN1C2CCC1CC(C#N)C2 (stereo not given) | 117% (inactive) |
| CN(C)[C@@H]1C(=O)C(C(N)=O)=C(O)[C@@]2(O)C(O)=C3C(=O)c4c(O)cccc4[C@@](C)(O)[C@H]3C[C@@H]12 | 82.5% (inactive) |
| CNC(=O)O/N=C(/C)SC | 137% (inactive) |
| CN1CCN(C(=O)O[C@H]2c3nccnc3C(=O)N2c2ccc(Cl)cn2)CC1 | 88.8% (inactive) |
| CCN(CC)c1nc(C)cc(OP(=S)(OC)OC)n1 | 99.4% (inactive) |
| Cc1cc(C2=NOC(c3cc(Cl)cc(Cl)c3)(C(F)(F)F)C2)ccc1C(=O)NCC(=O)NCC(F)(F)F (stereo not given) | 9.07% (active) |
| CC1(C)C(C=C(Cl)Cl)C1C(=O)OC(C#N)c1ccc(F)c(Oc2ccccc2)c1 (stereo not given) | 146% (inactive) |
| CCOP(=S)(OCC)Oc1cc(C)nc(C(C)C)n1 | 135% (inactive) |
| COC(=O)N(C(=O)N1CO[C@@]2(C(=O)OC)Cc3cc(Cl)ccc3C2=N1)c1ccc(OC(F)(F)F)cc1 | 115% (inactive) |
| COc1ccc(CCN2CCC(Nc3nc4ccccc4n3Cc3ccc(F)cc3)CC2)cc1 | 4.43% (active) |
